According to PubChem BioAssay AID1259240 (Keith Lab, Institute of Cancer Science, University of …, 2017):
Calls of active or inactive are those of the source. Rule as the data show it: active = fold change mostly below about -2 (no sharp cut-off); inactive = mostly above about -1.8.

assay: modulation of TERT promoter-driven luciferase – cell-based, luciferase reporter, human, primary screen (AID 1259240); conditions: A2780 TERT promoter luciferase reporter, 16 h; at 20 µM, fold versus average of vehicle-only wells

Row | SMILES | fold change | outcome
1 | O=C(O)C1CCN(c2nc3ccccc3n2Cc2ccccc2F)CC1 | 1.02 (inactive) | –
2 | CC1CCN(c2nnc(NC(=O)Nc3ccc(F)cc3)s2)CC1 | -1.1 (inactive) | –
3 | CCOC(=O)C1=C(CS(=O)(=O)c2ccc(C)c(C)c2)NC(=O)NC1c1ccc(Cl)cc1 (stereo not given) | 1.11 (inactive) | –
4 | CC1CCCCN1c1nnc(NC(=O)Cn2c(=O)oc3ccccc32)s1 (stereo not given) | 1.11 (inactive) | –
5 | COc1ccc(-c2nc(CSc3nc4c(c(=O)[nH]3)CCC4)c(C)o2)cc1 | – | inactive
6 | Cc1noc(C(=O)Nc2sc3c(c2C#N)CCC3)c1Cl | 1.31 (inactive) | –
7 | O=C(CN1C(=O)COc2ccc(S(=O)(=O)N3CCOCC3)cc21)N1CCOCC1 | -2.24 (active) | –
8 | Cc1c(C(=O)N2CC(C)CC(C)C2)sc2ncn(CC(=O)N3CCC(C)CC3)c(=O)c12 (stereo not given) | -1.37 (inactive) | –
9 | O=C(O)CSc1ncn(-c2ccccc2)n1 | -4.67 (active) | –
10 | Cc1nc(SCC(=O)Nc2ccc([N+](=O)[O-])cc2)c2c(=O)n(C)c(=O)n(C)c2n1 | -1.11 (inactive) | –
11 | COc1ccc(C2c3c(n[nH]c3C)C(=O)N2c2ccc(Br)cc2)c(OC)c1 (stereo not given) | -1.34 (inactive) | –
12 | CCOC(=O)C1CCCN(c2c(OCC)c(=O)c2=O)C1 (stereo not given) | 1.23 (inactive) | –
13 | CCOc1ccc(-n2c(O)c(C3=c4cc(Br)ccc4=NC3=O)[nH]c2=S)cc1 | – | inactive
14 | CCN(CC)C(=O)c1sc(N2C(=O)Nc3ccccc3N2O)c(C(=O)OC)c1C | 1.14 (inactive) | –
15 | O=C(Cc1ccc(NC2=NC3CS(=O)(=O)CC3S2)cc1)Nc1ccc(F)cc1 (stereo not given) | -1.7 (inactive) | –
16 | COc1ccc(Cl)cc1S(=O)(=O)n1ccnc1C(C)C | -4.76 (active) | –
17 | CCOc1cc2c(cc1OCC)C(c1ccc(Cl)c(Cl)c1)CC(=O)N2 (stereo not given) | 1.29 (inactive) | –
18 | CN1C(C(=O)c2ccccc2)=C(OC(=O)c2ccc(F)cc2)c2ccccc2S1(=O)=O | 1.16 (inactive) | –
19 | CCOC(=O)N1CCC(Nc2c(N(CC)CC)c(=O)c2=O)CC1 | 1.22 (inactive) | –
20 | O=C(CC(=O)Nc1ccccn1)Nc1ccc2nc3n(c(=O)c2c1)CCCCC3 | -1.11 (inactive) | –

Row | SMILES | fold change | outcome
21 | O=C(CSc1nc(-c2ccco2)cc(C(F)(F)F)n1)N1CCOCC1 | -2.11 (active) | –
22 | O=S(=O)(c1cccc(-c2cn3ccccc3n2)c1)N1CCCCC1 | -1.03 (inactive) | –
23 | Cc1nc2cc(-c3ccccc3)nn2c(C)c1CCC(=O)NC(C)CCc1ccco1 (stereo not given) | -2.05 (active) | –
24 | CC1(C)NC(=O)N(CC(O)COc2ccccc2)C1=O (stereo not given) | -1.3 (inactive) | –
25 | CCOc1csc2nc(C)cc(C)c12 | -1.22 (inactive) | –
26 | Cc1cc(Cl)ccc1OCc1nc(-c2ccc(-n3cccc3)cc2)no1 | -1.5 (inactive) | –
27 | Cc1ccc(N2CCN(c3cc(C)nc4ncnn34)CC2)c(C)c1 | -1.38 (inactive) | –
28 | COC(CNS(=O)(=O)c1cccc2cccnc12)OC | -1.06 (inactive) | –
29 | COc1cc2c(c(OC)c1)C(c1cccc3ccccc13)CC(=O)N2 (stereo not given) | -1.05 (inactive) | –
30 | COc1ccc(-c2noc(-c3ccc(Cl)cc3)n2)cc1OC | -4.04 (active) | –
31 | O=C1c2ccccc2-c2onc3c(N4CCCC4)cc(NCCN4CCCC4)c1c23 | -1.05 (inactive) | –
32 | CCc1nc2ccccc2n1CC(O)COc1cccc(OC)c1 (stereo not given) | 1.45 (inactive) | –
33 | Cc1ccc(N2C(=O)c3n[nH]c(C)c3C2c2ccccc2Cl)cc1 (stereo not given) | -1.14 (inactive) | –
34 | Cn1c(=O)c2c(SCC(=O)N3CCCc4ccccc43)nc(-c3ccco3)nc2n(C)c1=O | 1.45 (inactive) | –
35 | CC1CCCCC1NC(=O)c1cc2c(s1)-c1ccccc1OC2 (stereo not given) | -2.96 (active) | –
36 | Cc1ccccc1-c1nc(CSCC(=O)O)c(C)o1 | -1.01 (inactive) | –
37 | Cc1nc2sc3c(NC4CCCCC4)ncnc3c2c2c1COC(C)(C)C2 | -1.55 (inactive) | –
38 | CSCCC(C(=O)O)N1C(=O)/C(=C/c2cccnc2)SC1=S (stereo not given) | -1.77 (inactive) | –
39 | O=C(NC1CCCC1)C1CCC(CNS(=O)(=O)c2cccc3nsnc23)CC1 (stereo not given) | -1.64 (inactive) | –
40 | C=CCN1C(=O)/C(=c2\sc3nc(-c4ccccc4OC)nn3c2=O)c2cc(Br)ccc21 | 1.17 (inactive) | –
